“And” between values parts separate entries of the source, which are not always exact repeats. Equal entries are not always repeated. Results filed as inconclusive are left out. The source made the active and inactive calls. The call rests on the fitted dose curve; in most records, active means well fitted curve in the direction sought with a large enough effect; inconclusive means small, poorly fitted or top-dose-only effect, or another doubt; inactive means no such curve, though single readings can be large; an effect the other way counts as inactive or inconclusive.
Columns and labels:
[1] = qHTS of pediatric cancer cell lines to identify multiple opportunities for drug repurposing: Confirmatory screen for A673 cells (AID 1347110); further: nearly all actives have a fitted effect of over 65% in size
Method in brief: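 Concentration-response curves came straight from titrations: 11 points (0.78 nM to 46 µM) for MIPE and several concentrations (0.59 nM to 46 µM) for NPC in primary, 11 points in follow-up. Readout: ATP luminescence at 48 h.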

[2] = qHTS of pediatric cancer cell lines to identify multiple opportunities for drug repurposing: Confirmatory screen for SK-N-MC cells (AID 1347111);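 further: cells exposed to compound for 48 h before the readout; nearly all actives have a fitted effect of over 70% in size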
Method in brief: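 SK-N-MC cells at 500-1,000 cells/well in growth media were pre-incubated 5 h, then exposed to compounds at 11-point dilutions for 48 h at 37 degrees C, 5% CO2. Viability was read as CellTiter-Glo luminescence.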

[3] = qHTS of pediatric cancer cell lines to identify multiple opportunities for drug repurposing: Confirmatory screen for LAN-5 cells (AID 1347113); further: nearly all actives have a fitted effect of over 65% in size
Method in brief: (§1)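 Viability after 48 h compound treatment at 37C, 500-1,000 cells/well, read as ATP luminescence with CellTiter-Glo. Primary screens used 11-point (MIPE, 0.78 nM-46 µM) or 8-point (NPC, 0.59 nM-46 µM) final concentrations; follow-up screens used 11-point dilutions.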

[4] = qHTS of pediatric cancer cell lines to identify multiple opportunities for drug repurposing: Confirmatory screen for DAOY cells (AID 1347114); further: nearly all actives have a fitted effect of over 65% in size
Method in brief: (§2)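 Viability measured as metabolically active cells via CellTiter-Glo luminescence following 48 hours of compound exposure, 11-point dilutions in confirmatory testing. 500-1,000 cells/well plated 5 hours before dosing; controls were DMSO and 2.3 µM bortezomib.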

[5] = qHTS of pediatric cancer cell lines to identify multiple opportunities for drug repurposing: Confirmatory screen for TC32 cells (AID 1347118); further: nearly all actives have a fitted effect of over 65% in size
Method in brief: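 TC32 cells, 500-1,000/well in growth medium, compound-treated 48 h at 37 °C; viability from CellTiter-Glo luminescence. Primary screen: MIPE 11-point (0.78 nM–46 µM final), NPC 8-point (0.59 nM–46 µM final); confirmatory at 11-point dilutions.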

[6] = qHTS of pediatric cancer cell lines to identify multiple opportunities for drug repurposing: Confirmatory screen for control Hh wild type fibroblast cells (AID 1347121); further: nearly all actives have a fitted effect of over 70% in size
Method in brief: as §1

[7] = qHTS of pediatric cancer cell lines to identify multiple opportunities for drug repurposing: Confirmatory screen for RD cells (AID 1347124)
Method in brief: as §1

[8] = qHTS of pediatric cancer cell lines to identify multiple opportunities for drug repurposing: Confirmatory screen for Rh18 cells (AID 1347125); further: nearly all actives have a fitted effect of over 55% in size
Method in brief: as §1

[9] = qHTS of pediatric cancer cell lines to identify multiple opportunities for drug repurposing: Confirmatory screen for Rh30 cells (AID 1347126); further: nearly all actives have a fitted effect of over 55% in size
Method in brief: as §1

[10] = biological target: N-terminal Xaa-Pro-Lys N-methyltransferase 1 (Homo sapiens) (UniProt Q9BV86); assay: qHTS Assay for Inhibitors of N-terminal methyltransferase 1 (NTMT1): LOPAC validation of the NTMT1 SAHH-coupled ThioGlo3 Assay (AID 1347143);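 further: SAH from peptide methylation measured as thiol fluorescence via SAHH coupling and ThioGlo3; nearly all actives have a fitted effect of over 70% in size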
Chain of N-terminal Xaa-Pro-Lys N-methyltransferase 1 (Homo sapiens) (Q9BV86 whole entry, looked up): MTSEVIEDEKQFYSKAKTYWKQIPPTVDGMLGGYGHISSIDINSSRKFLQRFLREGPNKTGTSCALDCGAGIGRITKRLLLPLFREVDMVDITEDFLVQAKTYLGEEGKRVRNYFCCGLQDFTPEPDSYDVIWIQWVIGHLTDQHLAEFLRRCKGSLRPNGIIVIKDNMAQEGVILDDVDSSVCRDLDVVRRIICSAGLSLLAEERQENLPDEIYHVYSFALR
Method in brief: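 Steps: dispense 125nM NTMT1; pin-transfer test compounds at several concentrations, with 1uM RCC1-6 peptide as control; incubate 1 min; start with reagent holding 100uM SAM, 10uM SAHH, 15uM ThioGlo3; read at 0 and 30 min.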

Furin (Homo sapiens) = Furin (Homo sapiens) (UniProt P09958); assay: Furin counterscreen qHTS for Zika virus inhibitors (AID 1347149); further: nearly all actives have a fitted effect of over 70% in size
Chain of Furin (Homo sapiens) (P09958 whole entry, looked up): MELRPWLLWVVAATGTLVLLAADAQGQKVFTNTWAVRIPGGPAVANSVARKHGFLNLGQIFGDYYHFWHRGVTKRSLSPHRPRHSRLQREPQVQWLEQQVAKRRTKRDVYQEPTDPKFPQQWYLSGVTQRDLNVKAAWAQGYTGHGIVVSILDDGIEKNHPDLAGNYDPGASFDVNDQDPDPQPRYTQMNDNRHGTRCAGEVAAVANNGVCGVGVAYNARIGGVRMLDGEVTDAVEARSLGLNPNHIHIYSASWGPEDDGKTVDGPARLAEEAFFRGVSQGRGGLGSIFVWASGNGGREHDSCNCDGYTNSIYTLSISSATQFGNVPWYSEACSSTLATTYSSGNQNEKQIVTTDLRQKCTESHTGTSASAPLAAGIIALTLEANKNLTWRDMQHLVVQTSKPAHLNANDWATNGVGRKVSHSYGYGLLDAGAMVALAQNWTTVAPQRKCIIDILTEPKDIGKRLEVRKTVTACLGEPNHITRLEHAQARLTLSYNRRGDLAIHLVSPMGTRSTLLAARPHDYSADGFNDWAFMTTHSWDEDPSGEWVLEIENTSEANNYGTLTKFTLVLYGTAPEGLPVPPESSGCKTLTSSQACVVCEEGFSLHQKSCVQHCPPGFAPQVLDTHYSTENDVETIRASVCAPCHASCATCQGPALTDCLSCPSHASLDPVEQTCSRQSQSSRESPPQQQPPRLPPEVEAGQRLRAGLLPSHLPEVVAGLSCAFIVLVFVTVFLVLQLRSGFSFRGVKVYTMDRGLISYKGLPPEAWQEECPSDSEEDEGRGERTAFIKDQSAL
Method in brief: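 Counterscreen measures cleavage of 2 microM BOC-RVRR-AMC, below its ~15 microM Km, by 5 nM full-length human furin at pH 7.0 after a 15-min compound preincubation. Inhibition derives from the 15-min fluorescence increase at 37C.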

[11] = tested on: Zika virus NS2B-NS3 protease (unlinked complex); assay: Confirmatory screen GU AMC qHTS for Zika virus inhibitors (AID 1347153); further: nearly all actives have a fitted effect of over 70% in size;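 on Potency: enzyme at 25 nM with substrate at 10 µM below its Km of 18.3 µM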
Method in brief: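 Unlinked NS2B-NS3 complex (25 nM) in 10 mM Tris-HCl pH 8.0, 0.01% Tween 20 preincubated 15 min with compound, then 10 microM Bz-Nle-KRR-AMC (Km 18.3 µM). Fluorescence change over 15 min, normalized, Hill-fitted.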

[12] = qHTS of pediatric cancer cell lines to identify multiple opportunities for drug repurposing: Confirmatory screen for NB1643 cells (AID 1347109); further: nearly all actives have a fitted effect of over 45% in size
Method in brief: as §1

[13] = qHTS of pediatric cancer cell lines to identify multiple opportunities for drug repurposing: Confirmatory screen for NB-EBc1 cells (AID 1347115); further: nearly all actives have a fitted effect of over 45% in size
Method in brief: as §1

[14] = qHTS of pediatric cancer cell lines to identify multiple opportunities for drug repurposing: Confirmatory screen for Saos-2 cells (AID 1347127); further: nearly all actives have a fitted effect of over 60% in size
Method in brief: as §1

[15] = tested on: Zika virus NS2B-NS3 protease (unlinked); assay: Optimization of GU AMC qHTS for Zika virus inhibitors: Unlinked NS2B-NS3 protease assay (AID 1347151); further: nearly all actives have a fitted effect of over 80% in size
Method in brief: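 Fluorescence read-out (340 nm ex / 450 nm em) of AMC peptide cleavage, taken immediately and after 15 min at room temperature (~20% conversion). Enzyme was the unlinked NS2B–NS3 complex at 25 nM in Tris pH 8.0 buffer.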

[16] = qHTS of pediatric cancer cell lines to identify multiple opportunities for drug repurposing: Confirmatory screen for SJ-GBM2 cells (AID 1347116); further: nearly all actives have a fitted effect of over 60% in size
Method in brief: as §2

[17] = qHTS of pediatric cancer cell lines to identify multiple opportunities for drug repurposing: Confirmatory screen for U-2 OS cells (AID 1347122); further: nearly all actives have a fitted effect of over 65% in size
Method in brief: as §1

[18] = qHTS of pediatric cancer cell lines to identify multiple opportunities for drug repurposing: Confirmatory screen for Rh41 cells (AID 1347123);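 further: 48 h compound exposure; nearly all actives have a fitted effect of over 60% in size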
Method in brief: as §1

[19] = tested on: Zika virus NS2B-NS3 protease (linked construct); assay: Confirmatory screen NINDS AMC qHTS for Zika virus inhibitors (AID 1347152); further: nearly all actives have a fitted effect of over 70% in size
Method in brief: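 Linked NS2B-NS3 1 nM, Tris pH 8.0/0.01% Tween 20; cpd 15 min RT dark; + Nle-KRR-AMC 10 µM (Km 18.3 µM); read 0 and 15 min, 340/450 nm; %inh vs controls, 4-param Hill.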

Measured: Potency
Potency means the concentration at half of the fitted maximal effect.

CN(Cc1cnc2nc(N)nc(N)c2n1)c1ccc(C(=O)N[C@@H](CCC(=O)O)C(=O)O)cc1
inactive: [3] | [6] | [8] | [9] | [11]
active: [1] 0.0329 µM | [2] 0.0369 µM | [4] 0.117 µM | [5] 0.0369 µM | [7] 0.0827 µM | [10] 79.4 µM | Furin (Homo sapiens) 19.1 µM

CC(C)C(=O)Nc1ccc([N+](=O)[O-])c(C(F)(F)F)c1
active: [1] 10.4 µM | [4] 16.5 µM
inactive: [12] | [3] | [13] | [6] | [14] | [15]

CC[C@@]1(O)C(=O)OCc2c1cc1n(c2=O)Cc2cc3c(CN(C)C)c(O)ccc3nc2-1
active: [12] 0.329 µM | [1] 0.131 µM | [2] 0.0465 µM | [3] 0.185 µM | [4] 5.22 µM | [13] 0.0928 µM | [16] 1.31 µM | [5] 0.0585 µM | [17] 10.4 µM | [18] 3.69 µM | [7] 5.85 µM | [8] 5.22 µM | [9] 2.93 µM | [14] 0.208 µM
inactive: [6] | [10] | [15]

CN1CCN(CCCN2c3ccccc3Sc3ccc(Cl)cc32)CC1
inactive: [13] | [6]
active: [1] 7.37 µM | [2] 3.69 µM | [3] 16.5 µM | [4] 20.8 µM | [17] 5.85 µM | [18] 11.7 µM | [7] 18.5 µM | [9] 18.5 µM | [10] 44.7 µM

CN(C)CCCN1c2ccccc2CCc2ccc(Cl)cc21
inactive: [13] | [16] | [5] | [6] | [15]
active: [4] 20.8 µM | [18] 10.4 µM

O=C(Nc1ccc([N+](=O)[O-])cc1Cl)c1cc(Cl)ccc1O
inactive: Furin (Homo sapiens) | [15]
active: [12] 1.62 µM | [1] 5.12 µM | [2] 4.07 µM | [3] 3.23 µM | [4] 1.02 µM | [13] 1.44 µM | [16] 4.07 µM | [5] 2.04 µM | [6] 3.62 µM | [17] 4.56 µM | [18] 1.15 µM | [7] 4.56 µM | [8] 3.62 µM | [9] 2.29 µM | [14] 2.29 µM

NC(=O)NO
active: [1] 0.414 µM | [5] 20.8 µM | [17] 23.3 µM
not listed: [9] | Furin (Homo sapiens) | [11] | [15] | [16] | [19]
inactive: all other assays above

COc1cc2c(c(OC)c1OC)-c1ccc(OC)c(=O)cc1[C@@H](NC(C)=O)CC2
inactive: [6] | [8] | [15]
active: [12] 0.0447 µM | [1] 0.0316 µM | [2] 0.0398 µM | [3] 0.0891 µM | [4] 0.02 µM | [5] 0.0355 µM | [17] 0.112 µM | [7] 0.0708 µM | [14] 0.0447 µM

NC(CO)C(=O)NNCc1ccc(O)c(O)c1O (configuration not stated)
active: [10] 8.91 µM

CC(C)NCC(O)COc1ccc(CCOCC2CC2)cc1 (configuration not stated)
inactive: [10]

COC(=O)Nc1nc2ccc(C(=O)c3cccs3)cc2[nH]1
active: [12] 0.522 µM | [1] 0.147 µM | [2] 0.147 µM | [3] 0.522 µM | [4] 0.131 µM | [5] 0.131 µM | [17] 0.208 µM | [7] 0.233 µM | [14] 0.131 µM
inactive: [6] | [8] | [9] | [15]

CC#C[C@]1(O)CC[C@H]2[C@@H]3CCC4=CC(=O)CCC4=C3[C@@H](c3ccc(N(C)C)cc3)C[C@@]21C
active: [5] 18.5 µM | [18] 23.3 µM | [10] 11.2 µM
inactive: [13] | [16] | [6] | [7]

CC1COc2c(N3CCN(C)CC3)c(F)cc3c(=O)c(C(=O)O)cn1c23 (configuration not stated)
active: [10] 56.2 µM | Furin (Homo sapiens) 24.1 µM and 27.1 µM | [19] 24.1 µM and 27.1 µM | [11] 27.1 µM

Cc1cnc(C(=O)NCCc2ccc(S(=O)(=O)NC(=O)NC3CCCCC3)cc2)cn1
inactive: [10] | Furin (Homo sapiens) | [15] | [19] | [11]

CN(C)c1nc(N(C)C)nc(N(C)C)n1
inactive: [10] | [15]

CCOC(=O)c1ncn2c1CN(C)C(=O)c1cc(F)ccc1-2
inactive: [10]

O=C1Cc2cc(CCN3CCN(c4nsc5ccccc45)CC3)c(Cl)cc2N1
active: [10] 44.7 µM | Furin (Homo sapiens) 24.1 µM | [19] 34.1 µM

O=C(CCCN1CCC(O)(c2ccc(Cl)cc2)CC1)c1ccc(F)cc1
inactive: [10]

Cn1cnc2c1c(=O)[nH]c(=O)n2C
inactive: [10] | [15]

CC(=O)OCC(CCn1cnc2cnc(N)nc21)COC(C)=O
active: [10] 56.2 µM

Cn1c(=O)c2c(ncn2C)n(C)c1=O
inactive: [10]

COc1ccc(C2CNC(=O)C2)cc1OC1CCCC1 (configuration not stated)
inactive: [10]

NC(=O)OCC(COC(N)=O)c1ccccc1
inactive: [10]

OCCN1CCN(CCCN2c3ccccc3Sc3ccc(C(F)(F)F)cc32)CC1
active: [10] 44.7 µM

Nc1ccn([C@H]2CC[C@@H](CO)O2)c(=O)n1
inactive: [10]

COc1ccc2c(c1)c(CC(=O)O)c(C)n2C(=O)c1ccc(Cl)cc1
inactive: [10]

O=c1c(O)c(-c2ccc(O)c(O)c2)oc2cc(O)cc(O)c12
active: [10] 35.5 µM | [15] 2.12 µM
inactive: Furin (Homo sapiens)

Nc1nnc(-c2cccc(Cl)c2Cl)c(N)n1
inactive: [10]

O=c1[nH]cc(F)c(=O)[nH]1
inactive: [10]

CN(C)CCC=C1c2ccccc2C=Cc2ccccc21
inactive: [10] | [15]
